Data reported in PubChem BioAssay (NCATS).
Inconclusive results are not listed. Activity calls are given as the source filed them. The call rests on the fitted dose curve; in most records, active means well fitted curve in the direction sought with a large enough effect; inconclusive means small, poorly fitted or top-dose-only effect, or another doubt; inactive means no such curve, though single readings can be large; an effect the other way counts as inactive or inconclusive.

Legend:
[1] = Confirmatory screen GU Rhodamine qHTS for Zika virus inhibitors qHTS (AID 1347157); settings: purified enzyme assay, Rhodamine110 substrate fluorescence, 15 min; further: potency means the concentration at half of the fitted maximal effect; nearly all actives have a fitted effect of over 70% in size
Method in brief: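 Unlinked NS2B/NS3, 25 nM; Rhod110 peptide, 1.5 microM; compounds, up to 114 microM. Reaction run 15 min at RT in 10 mM Tris-HCl pH 8.0, 0.01% Tween 20; kinetic fluorescence change fitted with a 4-parameter Hill model.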

[2] = tested on: Zika virus NS2B-NS3 protease (linked construct); assay: Confirmatory screen NINDS AMC qHTS for Zika virus inhibitors (AID 1347152); settings: Purified linked NS2B-NS3, AMC substrate fluorescence; series mostly up to 56.6 µM; further: potency means the concentration at half of the fitted maximal effect; nearly all actives have a fitted effect of over 70% in size
Method in brief: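 Concentration-response confirmation used the NINDS linked protease (NS2B hydrophilic domain joined to NS3 protease domain), 1 nM, with a 15-min compound preincubation. Substrate, Nle-KRR-AMC at 10 microM, was read by UV fluorescence before and after 15 min.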

[3] = target: Furin (Homo sapiens) (UniProt P09958); assay: Furin counterscreen qHTS for Zika virus inhibitors (AID 1347149); settings: furin enzymatic counterscreen, fluorogenic substrate; series mostly up to 114 µM; further: nearly all actives have a fitted effect of over 70% in size; further: potency means the concentration at half of the fitted maximal effect
Method in brief: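 Fluorogenic cleavage of BOC-RVRR-AMC (2 microM final, Km ~15 µM) was monitored (ex 340, em 450 nm) at 37C after 15 min RT preincubation of 5 nM furin with compounds in HEPES pH 7.0 buffer with CaCl2 and Triton X-100. Percent inhibition was fitted to a 4-parameter Hill curve.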

[4] = tested on: Zika virus NS2B-NS3 protease (unlinked complex); assay: Confirmatory screen GU AMC qHTS for Zika virus inhibitors (AID 1347153); settings: Recombinant NS2B-NS3 protease, AMC substrate fluorescence;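 further: enzyme at 25 nM with substrate at 10 µM below its Km of 18.3 µM; potency means the concentration at half of the fitted maximal effect; nearly all actives have a fitted effect of over 70% in size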
Method in brief: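 Fluorescence change (ex 340/em 450 nm) over 15 min, ~20% substrate conversion, normalized to no-inhibitor and no-enzyme controls, then Hill-fitted. Unlinked protease at 25 nM; AMC peptide 10 µM.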

[5] = qHTS of pediatric cancer cell lines to identify multiple opportunities for drug repurposing: Primary screen for NB-EBc1 cells (AID 1347095); settings: NB-EBc1 neuroblastoma viability, CellTiter-Glo luminescence, 48 h; series mostly up to 46 µM
Method in brief: (§1)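 Cells plated at 500-1,000/well in growth medium, compounds added after 5 h. MIPE tested at 11 points (from 0.78 nM), NPC at 8 points (from 0.59 nM). CellTiter-Glo luminescence after 48 h; concentration-response curves from primary screen.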

[6] = qHTS of pediatric cancer cell lines to identify multiple opportunities for drug repurposing: Primary screen for U-2 OS cells (AID 1347096); settings: U-2 OS viability, CellTiter-Glo luminescence, 48 h; series mostly up to 46 µM; further: nearly all actives have a fitted effect of over 50% in size
Method in brief: (§2)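 Cells (500-1,000/well) in growth media were settled 5 h at 37 degrees C, then given compounds for 48 h. Viability was read as CellTiter-Glo luminescence. Primary runs used MIPE at 11 points (0.78 nM-46 µM) and NPC at 8 points (0.59 nM-46 µM); follow-ups used 11 points.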

[7] = qHTS of pediatric cancer cell lines to identify multiple opportunities for drug repurposing: Primary screen for Saos-2 cells (AID 1347097); settings: Saos-2 viability, CellTiter-Glo ATP luminescence, 48 h; series mostly up to 46 µM; further: nearly all actives have a fitted effect of over 40% in size
Method in brief: as §1

[8] = qHTS of pediatric cancer cell lines to identify multiple opportunities for drug repurposing: Primary screen for SK-N-SH cells (AID 1347098); settings: SK-N-SH viability, CellTiter-Glo luminescence, 48 h; series mostly up to 57 µM;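 further: DMSO served as neutral control and bortezomib at 2.3 µM as positive control; nearly all actives have a fitted effect of over 65% in size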
Method in brief: (§3)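 Cells (500-1,000/well) rested 5 h, then received compounds for 48 h; metabolically active cells were measured by CellTiter-Glo luminescence. Final concentrations spanned up to 46 µM (MIPE, 11-point) or 0.59 nM-46 µM (NPC, 8-point) in primary screens, 11-point in follow-ups.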

[9] = qHTS of pediatric cancer cell lines to identify multiple opportunities for drug repurposing: Primary screen for NB1643 cells (AID 1347099); settings: NB1643 neuroblastoma viability, CellTiter-Glo luminescence, 48 h; series mostly up to 46 µM; further: nearly all actives have a fitted effect of over 50% in size
Method in brief: as §1

[10] = qHTS of pediatric cancer cell lines to identify multiple opportunities for drug repurposing: Primary screen for LAN-5 cells (AID 1347100); settings: LAN-5 neuroblastoma viability, CellTiter-Glo luminescence, 48 h; series mostly up to 46 µM
Method in brief: as §2

[11] = qHTS of pediatric cancer cell lines to identify multiple opportunities for drug repurposing: Primary screen for BT-12 cells (AID 1347101); settings: BT-12 viability, CellTiter-Glo luminescence, 48 h; series mostly up to 57.3 µM; further: nearly all actives have a fitted effect of over 25% in size
Method in brief: as §3

[12] = qHTS of pediatric cancer cell lines to identify multiple opportunities for drug repurposing: Primary screen for Rh18 cells (AID 1347102); settings: Rh18 rhabdomyosarcoma viability, CellTiter-Glo luminescence, 48 h; series mostly up to 46 µM; further: nearly all actives have a fitted effect of over 65% in size
Method in brief: as §2

[13] = qHTS of pediatric cancer cell lines to identify multiple opportunities for drug repurposing: Primary screen for OHS-50 cells (AID 1347103); settings: OHS-50 osteosarcoma viability, CellTiter-Glo luminescence, 48 h; series mostly up to 57.3 µM; further: nearly all actives have a fitted effect of over 40% in size
Method in brief: as §3

[14] = qHTS of pediatric cancer cell lines to identify multiple opportunities for drug repurposing: Primary screen for RD cells (AID 1347104); settings: RD rhabdomyosarcoma viability, CellTiter-Glo luminescence, 48 h; series mostly up to 46 µM; further: nearly all actives have a fitted effect of over 55% in size
Method in brief: as §1

[15] = qHTS of pediatric cancer cell lines to identify multiple opportunities for drug repurposing: Primary screen for MG 63 (6-TG R) cells (AID 1347105); settings: MG 63 (6-TG R) viability, CellTiter-Glo, 48 h; series mostly up to 46 µM; further: nearly all actives have a fitted effect of over 50% in size
Method in brief: as §1

[16] = qHTS of pediatric cancer cell lines to identify multiple opportunities for drug repurposing: Primary screen for control Hh wild type fibroblast cells (AID 1347106); settings: Hh wild-type fibroblast viability, CellTiter-Glo luminescence, 48 h; series mostly up to 46 µM;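 further: a drop in luminescence marks cytotoxicity and a rise apparent proliferation; nearly all actives have a fitted effect of over 55% in size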
Method in brief: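 Viability after 48 h compound treatment at 37C, 500-1,000 cells/well, read as ATP luminescence with CellTiter-Glo. Primary screens used 11-point (MIPE, 0.78 nM-46 µM) or 8-point (NPC, 0.59 nM-46 µM) final concentrations; follow-up screens used 11-point dilutions.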

[17] = qHTS of pediatric cancer cell lines to identify multiple opportunities for drug repurposing: Primary screen for Rh30 cells (AID 1347107); settings: Rh30 rhabdomyosarcoma viability, CellTiter-Glo luminescence, 48 h; series mostly up to 46 µM; further: nearly all actives have a fitted effect of over 75% in size
Method in brief: as §2

[18] = qHTS of pediatric cancer cell lines to identify multiple opportunities for drug repurposing: Primary screen for Rh41 cells (AID 1347108); settings: Rh41 rhabdomyosarcoma viability, CellTiter-Glo luminescence, 48 h; series mostly up to 46 µM
Method in brief: as §1

[19] = target: N-terminal Xaa-Pro-Lys N-methyltransferase 1 (Homo sapiens) (UniProt Q9BV86); assay: qHTS Assay for Inhibitors of N-terminal methyltransferase 1 (NTMT1): LOPAC validation of the NTMT1 SAHH-coupled ThioGlo3 Assay (AID 1347143); settings: recombinant NTMT1, SAHH-coupled ThioGlo3 fluorescence
Method in brief: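 Fluorescence read-out (excitation 340nm, emission 450nm) of SAH-derived thiol, measured via SAHH coupling and ThioGlo3, taken immediately and after a 30 min room-temperature reaction, then normalized to the background read. Enzyme: NTMT1 at 125nM; cofactor SAM 100uM in the added reagent.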

Measured: Potency

Sequence of Furin (Homo sapiens) (P09958 whole entry, looked up): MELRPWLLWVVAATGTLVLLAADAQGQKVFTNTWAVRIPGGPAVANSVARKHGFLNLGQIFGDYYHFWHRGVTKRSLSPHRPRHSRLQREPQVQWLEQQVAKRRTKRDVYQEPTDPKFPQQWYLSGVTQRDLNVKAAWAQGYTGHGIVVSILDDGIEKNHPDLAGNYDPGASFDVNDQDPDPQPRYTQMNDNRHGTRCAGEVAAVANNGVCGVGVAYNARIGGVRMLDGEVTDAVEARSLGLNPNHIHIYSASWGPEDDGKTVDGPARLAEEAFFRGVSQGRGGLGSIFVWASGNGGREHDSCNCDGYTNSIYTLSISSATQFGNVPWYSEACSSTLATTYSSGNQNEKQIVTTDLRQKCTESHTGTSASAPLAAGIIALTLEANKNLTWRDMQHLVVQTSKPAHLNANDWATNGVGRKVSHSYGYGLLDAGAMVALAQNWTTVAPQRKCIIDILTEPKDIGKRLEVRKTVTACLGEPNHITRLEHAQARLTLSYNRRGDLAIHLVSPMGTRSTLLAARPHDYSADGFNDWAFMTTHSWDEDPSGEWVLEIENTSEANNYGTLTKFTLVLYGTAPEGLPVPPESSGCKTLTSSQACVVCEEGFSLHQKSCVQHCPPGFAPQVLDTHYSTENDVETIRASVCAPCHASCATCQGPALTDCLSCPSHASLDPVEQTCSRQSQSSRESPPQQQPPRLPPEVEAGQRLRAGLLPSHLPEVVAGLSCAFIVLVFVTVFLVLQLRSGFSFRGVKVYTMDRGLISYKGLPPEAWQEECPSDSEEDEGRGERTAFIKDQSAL
Sequence of N-terminal Xaa-Pro-Lys N-methyltransferase 1 (Homo sapiens) (Q9BV86 whole entry, looked up): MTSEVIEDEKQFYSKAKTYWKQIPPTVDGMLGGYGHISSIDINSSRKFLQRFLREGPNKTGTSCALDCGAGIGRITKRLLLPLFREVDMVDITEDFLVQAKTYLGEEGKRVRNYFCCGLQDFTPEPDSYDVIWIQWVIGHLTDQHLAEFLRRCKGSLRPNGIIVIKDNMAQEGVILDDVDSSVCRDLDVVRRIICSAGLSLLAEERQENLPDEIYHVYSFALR

O=S(=O)(O)c1cc(O)c2c(N=Nc3ccc(Nc4ccccc4)c4c(S(=O)(=O)O)cccc34)cc(S(=O)(=O)O)cc2c1
active: [1] 2.82 µM

CCCCS(=O)(=O)Nc1ncnc(OCCOc2ncc(Br)cn2)c1-c1ccc(Br)cc1
active: [1] 22.1 µM

CCOc1ccc(-c2ccc(Cn3c(CC(C)(C)C(=O)O)c(SC(C)(C)C)c4cc(OCc5ccc(C)cn5)ccc43)cc2)cn1
active: [2] 7.84 µM | [1] 1.75 µM

O=C(O)c1cc(O)c2cccc(O)c2c1O[C@@H]1O[C@H](CO)[C@@H](O)[C@H](O)[C@H]1O
active: [3] 34.3 µM | [2] 30.6 µM | [4] 30.6 µM | [1] 10.9 µM

COc1cccc(-n2nc(C(=O)O)cc2-c2ccc(C3CCCCC3)c(Cl)c2)c1
active: [2] 13.9 µM | [4] 12.4 µM | [1] 2.21 µM

CN1Cc2c(N)cccc2C(c2ccccc2)C1 (centres undefined)
active: [19] 35.5 µM
not listed: [1] | [2] | [3] | [4]
inactive: all other assays above

O=S(=O)(O)c1ccc2c(N=Nc3ccc(S(=O)(=O)O)c4ccccc34)c(O)c(S(=O)(=O)O)cc2c1
active: [4] 31.2 µM | [1] 10 µM
inactive: [3]

CC(=O)OC(C)OC(=O)C(C)c1ccc(-c2ccccc2)c(F)c1 (centres undefined)
not listed: [1] | [2] | [3] | [4] | [19]
inactive: all other assays above

CC1(C)CC[C@]2(C(=O)O[C@@H]3O[C@H](CO)[C@@H](O)[C@H](O)[C@H]3O)CC[C@]3(C)C(=CCC4[C@@]5(C)C[C@@H](O)[C@H](O)[C@@](C)(CO)C5CC[C@]43C)C2C1 (some centres undefined)
active: [1] 11.7 µM
